Here are results for 15 molecules from PubChem BioAssay (NCATS).

Inconclusive results are not listed. Active and inactive are the calls of the source. Calls come from the whole dose curve; as a rule, active = well fitted curve in the direction sought with a large enough effect; inconclusive = small, poorly fitted or top-dose-only effect, or another doubt; inactive = no such curve, though single readings can be large; an effect the other way counts as inactive or inconclusive.

One assay in a line: Quantitative High-Throughput drug screen in 47 multiple myeloma cell lines against the NCATS MIPE library collection: KMS11_JCRBsus cell viability assay (AID 1919873).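 For viability (% of control): 100% = DMSO-only wells and 0% = media-only wells without cells.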 Note: nearly all actives have a fitted effect of over 50% in size. Note: potency is the fitted concentration of half-maximal effect. The settings on record: KMS11 myeloma viability, CellTiter-Glo ATP luminescence, 48 h; series mostly up to 45.8 µM; viability (% of control): at the top concentration. The gist of the method: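 ATP-based luminescence (CellTiter-Glo, 5 min RT incubation) quantified surviving cells following two days' treatment with MIPE 4.0 agents at 37 °C, 5% CO2.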
In general terms: In ATP-based viability assays light output follows the ATP content of the culture.
For `O=C(O)c1nn(Cc2ccc(Cl)cc2Cl)c2ccccc12`, the “viability (% of control)” value was 97.8% (inactive).

As for `COc1ccc(C(=O)N2CCCC2=O)cc1`, the Potency is 20.9 µM (active).

In the case of `COC(=O)C1=CCCN(C)C1`, the “viability (% of control)” value is 90.8% (inactive).

With `C[C@@H]1C[C@@H]([C@H](O)CC2CC(=O)NC(=O)C2)C(=O)[C@@H](C)C1`, the Potency was 0.187 µM (active).

The nature of a further assay: Quantitative High-Throughput drug screen in 47 multiple myeloma cell lines against the NCATS MIPE library collection: KMS28BM_JCRB cell viability assay (AID 1919874). Note: nearly all actives have a fitted effect of over 35% in size. Note: potency is the fitted concentration of half-maximal effect. The settings on record: CellTiter-Glo ATP, 48 h; series mostly up to 45.8 µM; viability, % of control: at the top concentration. An excerpt:
PI: Beverly A. Mock Ph.D.
Laboratory of Cancer Biology and Genetics,
Center for Cancer Research, National Cancer Institute,
National Institute of Health, Bethesda, Maryland
Drug resistance and disease progression are common in multiple myeloma (MM) patients, underscoring the need for new therapeutic combinations. […] We hypothesized that effective combinations would reduce MYC expression and enhance p16 activity. […] These preclinical data identify potentially useful drug combinations for evaluation in drug-resistant MM and reveal potential mechanisms of combined drug sensitivity.
Described herein is the primary MIPE qHTS used to cherrypick compounds. Validated compounds were then further tested for potential synergistic activiy.
[1] Peat TJ, Gaikwad SM, Dubois W, Gyabaah-Kessie N, Zhang S, Gorjifard S, Phyo Z, Andres M, Hughitt VK, Simpson RM, Miller MA, Girvin AT, Taylor A, Williams D, D'Antonio N, Zhang Y, Rajagopalan A, Flietner E, Wilson K, Zhang X, Shinn P, Klumpp-Thomas C, McKnight C, Itkin Z, Chen L, Kazandijian D, Zhang J, Michalowski AM, Simmons JK, Keats J, Thomas CJ, Mock BA. Drug combinations identified by high-throughput screening promote cell cycle transition and upregulate Smad pathways in myeloma. Cancer Lett. 2023 Aug 1;568:216284. doi: 10.1016/j.canlet.2023.216284. Epub 2023 Jun 24. PMID: 37356470; PMCID: PMC10408729.
SEQUENCE No. (e.g., 1, 2, 3, etc.); […] (e.g., Cells, Incubation, Reagent, etc.); VALUE and DESCRIPTION.
1; Cells; 5 uL; white, solid bottom 1536-well Greiner assay plate.
2; Compounds; 23 nL; Kalypsis pin tool (Wako USA) equipped with a 1536-well pin head to transfer to the assay plates.
3; Incubation; 48 hours; 37C incubation.
4; Reagent;5uL; CellTiter Glo (Promega).
5; Detector; 425V; Luminescence; Viewlux PerkinElmer. […]
1. […] Briefly, the corresponding myeloma cell lines were screened in 1,536-well plates with 500 cells, 5-uL per well for inhibition of cell viability (assessed by measuring ATP levels with CellTiterGlo). […]
5. Signal was measured as median relative luminescence units on a ViewLux (PerkinElmer) multiplate reader. […]
For the molecule `COc1ccc(C(=O)N2CCCC2=O)cc1`, the Potency is 8.33 µM (active).

On to `COC(=O)C1=CCCN(C)C1`, for which the “viability, % of control” value was 135% (inactive).

With `C[C@@H]1C[C@@H]([C@H](O)CC2CC(=O)NC(=O)C2)C(=O)[C@@H](C)C1`, the Potency is 0.833 µM (active).

The next assay is described as follows: KB-8-5-11 P-gp reporter qHTS against the NCATS DSHEA and TCM libraries (AID 1919977). Note: 0% is about no effect. The settings on record: KB-8-5-11 cells; series mostly up to 26.1 µM; activity change, negative = inhibition: at the top concentration. An outline of the steps:
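CellTiter-Glo luminescence measured viability after ~72 h exposure (37C, 5% CO2) of KB-8-5-11 cervical adenocarcinoma cells overexpressing P-gp. Colchicine was omitted during assay. Substances were tested as titrations.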
A general note: Quantitative high-throughput screening tests each substance at several concentrations.
In the case of `Cn1c(=O)c2c(ncn2C)n(C)c1=O`, the “activity change, negative = inhibition” value was -1.69% (inactive).

On to `NC(N)=NCCC[C@H](N)C(=O)O`, for which the “activity change, negative = inhibition” value is -2.57% (inactive).

On to `OC1C(O)C(O)C(O)C(O)C1O` (stereo not drawn), for which the “activity change, negative = inhibition” value is 6.21% (inactive).

With `O=C(/C=C/c1ccc(O)c(O)c1)O[C@@H]1C[C@@](OC(=O)/C=C/c2ccc(O)c(O)c2)(C(=O)O)C[C@@H](O)[C@@H]1O`, the “activity change, negative = inhibition” value is 0.838% (inactive).

For the molecule `O=c1ccc2ccccc2o1`, the “activity change, negative = inhibition” value was 3.08% (inactive).

Turning to `Nc1nc2ncc(CNc3ccc(C(=O)N[C@@H](CCC(=O)O)C(=O)O)cc3)nc2c(=O)[nH]1`, the “activity change, negative = inhibition” value was -3.88% (inactive).

On to `COc1ccc2cc3[n+](cc2c1OC)CCc1cc2c(cc1-3)OCO2`, for which the “activity change, negative = inhibition” value is -4.27% (inactive).

Turning to `OC[C@H]1O[C@@H](OCCc2ccc(O)cc2)[C@H](O)[C@@H](O)[C@H]1O`, the “activity change, negative = inhibition” value is 7.93% (inactive).

As for `C/C=C/c1ccc(OC)cc1`, the “activity change, negative = inhibition” value was -12.3% (inactive).

`C[C@]12CC[C@H](O)CC1=CC[C@@H]1[C@@H]2CC[C@]2(C)C(=O)CC[C@@H]12`: the “activity change, negative = inhibition” value was -23.5% (inactive).

For `O=C1O[C@H]([C@@H](O)CO)C(O)=C1O`, the “activity change, negative = inhibition” value was 1.78% (inactive).
